The results in this text go back to PubChem BioAssay AID743182 (Broad Institute, 2013).

SMILES strings stand for the structures. Activity calls are given as the source filed them.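 How the source made its calls: active means cell killing with a fitted half-maximal concentration at most twice the top valid dose tested; inconclusive means flat curve with 30 to 70% signal loss, or poor fit; inactive means the rest.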

The assay is described as follows: viability loss in HEK293 cells – cell-based, luminescence, dry powder, set 8, cytotoxicity control, dose response (AID 743182). To be noted: HEK293T viability, CellTiter-Glo ATP luminescence, 72 h; series mostly up to 26 µM; activity change, negative = cytotoxicity: at the top concentration.
Consider `O=C(N/N=C/c1c[nH]c2ccccc12)c1cccs1`, for which the “activity change, negative = cytotoxicity” value is -12.9% [at 12 µM] (inactive).

Turning to `CSc1ccc(/C=N/NC(=O)c2ccc3nc[nH]c3c2)cc1`, the “activity change, negative = cytotoxicity” value was -5.84% (inactive).

With `O=C(N/N=C/c1c[nH]c2ccccc12)c1cccc(O)c1`, the “activity change, negative = cytotoxicity” value was -7.33% (inactive).
